Assay results from PubChem BioAssay AID602143 (Vanderbilt Specialized Chemistry Center, 2011).
Active and inactive are the calls of the source. No stated cut-off is given here; in the data, active means remaining activity below about 50%; inactive means the rest.

Each molecule was assayed against Phospholipase D2 (Homo sapiens) (UniProt O14939) (assay: cellular phospholipase D2 activity inhibition – cell-based, HEK293, single concentration (AID 602143;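 further: tested at 200 nM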)). Conditions: HEK293 cellular PLD2 activity, percent of control; active compounds read low.
Chain of Phospholipase D2 (Homo sapiens) (O14939 whole entry, looked up): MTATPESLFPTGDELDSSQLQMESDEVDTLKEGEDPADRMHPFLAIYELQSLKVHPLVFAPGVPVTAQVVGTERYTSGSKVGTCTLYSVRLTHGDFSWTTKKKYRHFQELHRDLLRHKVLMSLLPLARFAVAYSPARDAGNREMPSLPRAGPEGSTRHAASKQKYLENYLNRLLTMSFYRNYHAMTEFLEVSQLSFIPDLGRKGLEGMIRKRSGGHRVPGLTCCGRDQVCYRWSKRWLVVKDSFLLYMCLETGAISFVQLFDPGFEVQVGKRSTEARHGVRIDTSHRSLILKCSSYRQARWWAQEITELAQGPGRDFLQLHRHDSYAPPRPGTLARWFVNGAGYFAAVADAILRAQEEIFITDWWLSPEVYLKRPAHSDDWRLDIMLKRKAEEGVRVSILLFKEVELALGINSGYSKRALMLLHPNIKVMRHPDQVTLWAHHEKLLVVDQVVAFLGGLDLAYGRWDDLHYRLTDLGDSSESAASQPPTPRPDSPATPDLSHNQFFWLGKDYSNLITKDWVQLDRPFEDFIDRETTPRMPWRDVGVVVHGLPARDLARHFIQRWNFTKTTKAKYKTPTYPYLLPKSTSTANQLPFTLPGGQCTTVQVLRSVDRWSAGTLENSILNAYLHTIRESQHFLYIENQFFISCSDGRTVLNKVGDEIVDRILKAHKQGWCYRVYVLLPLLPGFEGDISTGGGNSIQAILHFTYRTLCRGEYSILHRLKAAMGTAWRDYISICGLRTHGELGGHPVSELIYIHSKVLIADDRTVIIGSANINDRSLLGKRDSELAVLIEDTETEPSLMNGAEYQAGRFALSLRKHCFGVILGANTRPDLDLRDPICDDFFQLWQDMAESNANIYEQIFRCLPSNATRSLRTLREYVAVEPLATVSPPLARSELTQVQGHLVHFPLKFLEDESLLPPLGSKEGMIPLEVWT
Chain of Phospholipase D2 (Homo sapiens) (O14939 whole entry, looked up): as above

| SMILES | remaining activity |
| --- | --- |
| O=C(NCCN1CCC(n2c(=O)[nH]c3ccccc32)CC1)c1cnccn1 | 139% (inactive) |
| O=C(NCCN1CCC(C(=O)Nc2ccccc2)CC1)c1ccc2ccccc2c1 | 106% (inactive) |
| O=c1[nH]c2ccccc2n1C1CCN(CCNC(=S)Nc2ccc(Cl)c(Cl)c2)CC1 | 93.9% (inactive) |
| C[C@@H](CN1CCC2(C=Cc3ccccc32)CC1)NC(=O)[C@H]1C[C@@H]1c1ccccc1 | 87.1% (inactive) |
